Screening data: PubChem, The Scripps Research Institute Molecular Screening Center
PAFAH1B3 inh = PAFAH1B3 (human) inhibition; AID 492972; Q15102; 340,000 tested, 0.28% active; recombinant PAFAH1B3, FP-rhodamine probe, fluorescence polarization; inhibition, % at 3.39 µM;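 active means inhibition above the screen-wide average of all tested compounds plus 3 SD, cut at about 25% in these data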;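 further: 0% = enzyme with DMSO only and 100% = wells lacking PAFAH1B3 protein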
Target sequence (Q15102 whole entry, looked up): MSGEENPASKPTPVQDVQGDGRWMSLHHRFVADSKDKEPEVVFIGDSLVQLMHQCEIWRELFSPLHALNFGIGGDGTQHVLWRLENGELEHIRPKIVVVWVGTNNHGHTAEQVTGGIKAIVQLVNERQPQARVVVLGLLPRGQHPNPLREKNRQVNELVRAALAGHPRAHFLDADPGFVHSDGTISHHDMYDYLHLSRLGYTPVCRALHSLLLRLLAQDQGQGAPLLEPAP
ZTA DNA inh = ZTA (EBV) inhibition in EBNA-1 counter-screen; P03206; ZTA-DNA binding, fluorescence polarization; inhibition, % at 11 µM; 320,000 tested, 0.15% active; in the data active means inhibition above about 33%
PAFAH1B2 FP inh = PAFAH1B2 (human) inhibition; AID 492953; 340,000 tested, 1.2% active; recombinant PAFAH1B2, FP-rhodamine activity probe, fluorescence polarization; inhibition, % at 3.39 µM;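 active means inhibition above the mean of all tested compounds plus 3 SD, cut at about 24% in these data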;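 further: 0% = enzyme with DMSO and 100% = wells lacking PAFAH1B2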
Target sequence (P68402 whole entry, looked up): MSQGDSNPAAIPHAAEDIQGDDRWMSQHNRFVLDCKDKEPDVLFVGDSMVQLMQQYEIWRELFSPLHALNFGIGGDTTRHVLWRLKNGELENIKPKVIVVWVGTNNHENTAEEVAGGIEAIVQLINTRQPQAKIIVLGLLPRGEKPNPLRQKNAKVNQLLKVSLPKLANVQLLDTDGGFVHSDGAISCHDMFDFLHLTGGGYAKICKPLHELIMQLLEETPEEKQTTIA
PAFAH2 FP inh = inhibitors of human PAFAH2; recombinant PAFAH2, FP-rhodamine activity probe, fluorescence polarization; inhibition, % at 3.39 µM; 340,000 tested, 0.99% active; Q99487; AID 492956;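 active means inhibition above the mean over all tested compounds plus 3 SD, cut at about 30% in these data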;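 further: inhibitors block probe labeling of enzyme so polarization drops; 0% = enzyme with DMSO and 100% = wells lacking PAFAH2 protein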
EBNA-1 inhibitor = blocks EBNA-1 binding to DNA; inhibition, % at 14.8 µM; 300,000 tested, 0.34% active; AID 1950; EBNA-1 DNA binding, fluorescence polarization; in the data active means inhibition above about 28%
rCAG binder = r(CAG) repeat RNA binding; TO-PRO-1 dye displacement fluorescence; inhibition, % at 3 µM; 370,000 tested, 1.3% active;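 active means inhibition above the plate cutoff, the mean of all test compounds on that plate plus 3 SD, cut at about 35% in these data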;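 further: 0% = DMSO alone and 100% = 100 µM mitoxantrone as full dye displacement; higher means more dye released from RNA so lower well fluorescence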
PAFAH2 confirm = confirmation of human PAFAH2 inhibitors. shares compounds with PAFAH2 FP inh. recombinant PAFAH2, FP-rhodamine activity probe, fluorescence polarization. inhibition, % at 3.39 µM. 2,300 tested, 65% active;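 active means mean inhibition over three repeats above a set limit taken from the earlier primary screen, cut at about 30% in these data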;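 further: inhibitor blocks binding of rhodamine activity probe so polarization falls; 0% = enzyme with DMSO and 100% = wells lacking PAFAH2 protein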
The depositor's hits bear a star; i = inactive; . = no result shown. Hits are enriched below; roughly 2.9% of the tested compounds scored in any of these assays.

SMILES	PAFAH1B3 inh	ZTA DNA inh	PAFAH1B2 FP inh	PAFAH2 FP inh	EBNA-1 inhibitor	rCAG binder	PAFAH2 confirm
CNc1ccc(C(=O)OCC(=O)NC(=O)NC2CCCC2)cc1[N+](=O)[O-]	-1	.	4	41*	.	-1	18
CCN(CC)S(=O)(=O)c1ccc(O)c(C(=O)OCC(=O)N2c3ccccc3CC2C)c1 (stereo not drawn)	2	5	16	75*	0	9	75*
CCOc1cc(C(=O)OCC(=O)Nc2c(C)cccc2C)ccc1OCC(=O)N1CCOCC1	2	-11	1	50*	5	-2	68*
Nc1ccc(-c2c3ccc(=O)cc-3oc3cc(O)ccc23)cc1C(=O)O	19	8	14	12	2	i	.
CCCNC(=O)COC(=O)/C=C/c1cccc(F)c1	3	-2	7	33*	10	-5	20
COc1ccc(/C=C/C(=O)OCC(=O)Nc2ccc(C)cc2)cc1S(=O)(=O)N1CCOCC1	-4	3	0	71*	5	3	73*
Cc1cccc(-c2cc3nc(-c4ccccc4)cc(=O)n3[nH]2)c1	8	19	13	41*	14	18	26
CCn1cc(C(=O)OCC(=O)NCc2ccccc2Cl)c(=O)c2ccc(C)nc21	3	-2	0	35*	-6	-3	23
Cc1ccsc1C(=O)OCC(=O)NCCC1=CCCCC1	-2	-2	0	32*	-7	-6	25
CCOc1ncccc1C(=O)OCC(=O)Nc1cccc(S(N)(=O)=O)c1	3	-10	-3	33*	-5	5	15
CCN(C(=O)c1ccc2c(c1)OCO2)C12CC3CC(CC(C3)C1)C2	5	.	11	40*	.	5	35*
CCc1sc(/C=C(/C#N)C(N)=S)cc1[N+](=O)[O-]	10	.	12	31*	.	20	25
O=C(COC(=O)C1=COCCO1)Nc1cc(S(=O)(=O)N2CCCCC2)ccc1Cl	7	1	2	57*	-1	-3	41*
C=CCN1[C@H](C)COc2cccc(N3CCSCC3)c2S1(=O)=O	.	.	.	.	.	-1	.
COc1ccc(N2CCN(C(=O)COC(=O)CCc3ccccc3)CC2)cc1	4	-4	5	0	.	-1	.
Cc1cc(/C=C2/SC(=O)NC2=O)c(C)n1-c1ccc(N2CCOCC2)cc1	2	-10	0	-3	-9	10	.
CCOc1ccccc1C(=O)OCC(=O)Nc1cccc(S(=O)(=O)N2CCCC2)c1	10	.	9	73*	.	3	52*
O=C(O)c1cc(NS(=O)(=O)c2ccc(N3CCOCC3)c([N+](=O)[O-])c2)cc(C(=O)O)c1	3	-5	5	12	-3	2	.
N#C/C(=C/c1ccc(-c2ccc([N+](=O)[O-])cc2)o1)C(=O)Nc1nc(-c2cccs2)cs1	-4	.	-7	6	.	14	.
COc1ccc(-c2nn(CCC(=O)O)cc2/C=C2\SC(N)=NC2=O)cc1	16	-2	4	3	-6	5	.
COc1ccc(/C=C/C(=O)OCC(=O)Nc2ccc3c(c2)OCO3)cc1	-2	2	2	70*	.	3	69*
COc1cccc(/C=C/C(=O)OCC(=O)Nc2cc(S(=O)(=O)N3CCOCC3)ccc2C)c1	1	-9	-1	55*	0	0	42*
CC(=O)N1CCN(C(c2ccccc2)c2nnnn2C(C)(C)C)CC1 (stereo not drawn)	.	.	.	.	.	0	.
Cc1occc1C(=O)OCC(=O)Nc1ccc(F)cc1	5	-11	1	73*	1	6	62*
COc1ccc(C2OC(=O)c3ccccc3S2)cc1 (stereo not drawn)	5	-4	3	86*	-3	3	78*
SMILES	PAFAH1B3 inh	ZTA DNA inh	PAFAH1B2 FP inh	PAFAH2 FP inh	EBNA-1 inhibitor	rCAG binder	PAFAH2 confirm
CCOc1ccc(NC(=O)COC(=O)c2ccc3c(c2)OCO3)cc1	-6	7	2	64*	.	-1	62*
CCOC(=O)N1CCN(C(=O)C[C@H]2C[C@@]3(C(=O)OC)C(=C[C@H](COCc4ccccc4)O[C@@H]3C)N(CCc3ccc(OC)c(OC)c3)C2=O)CC1	.	.	.	.	.	3	.
Cc1cc2c(=O)oc(-c3ccccc3Br)nc2s1	5	.	3	69*	.	-1	52*
Cc1ccc(NC(=O)CSc2ccccc2)cc1S(=O)(=O)N1CCCCC1	10	-8	-1	5	.	0	.
COc1ccc(NC2CC(=O)N(c3ccccc3)C2=O)cc1 (stereo not drawn)	4	1	7	41*	7	2	2
CC(=O)Nc1ccc(C(=O)OCC(=O)NC2CCCCCCC2)cc1	16	12	8	79*	1	-6	75*
Cc1ccc(NC(=O)COC(=O)/C=C/c2cccc(Cl)c2)cc1S(=O)(=O)N1CCOCC1	-9	12	5	60*	13	6	50*
Cc1nnc(N/N=C/c2ccc(O)c([N+](=O)[O-])c2)[nH]c1=O	14	-3	4	-6	1	4	.
N#Cc1c2n(c3c(=O)n(CC(=O)c4ccc(Br)cc4)cnc13)CCCC2	-2	-2	0	6	0	1	.
CC(C)=CC(=O)OCC(=O)Nc1cc(C)cc(C)c1	11	3	3	81*	9	-3	85*
C=CCNC(=O)COC(=O)/C=C/c1cccs1	6	0	1	49*	-12	-1	26
COc1ccc(-n2c(C)cc(/C=C3\SC(=S)NC3=O)c2C)cc1	6	7	1	7	4	14	.
O=C(CCS(=O)(=O)c1cc2c(cc1Br)CCN2C(=O)C1CC1)N1CCN(c2ccccn2)CC1	.	.	.	.	.	5	.
O=C(CSc1nnc(CNC(=O)c2ccccc2F)o1)NCCc1ccccc1	6	11	4	54*	2	-4	2
CCOCCCNC(=O)c1ccc2c(c1)ncn2-c1ccccc1OC	-5	0	3	0	-6	-7	.
COc1cc(/C=C/C(=O)OCC(=O)Nc2ccc3c(c2)OCCO3)ccc1O	0	-4	3	75*	-2	2	80*
Cc1ccc(NC(=O)COC(=O)c2ccc3c(c2)OCCO3)cc1	8	-16	-3	86*	.	1	85*
C=CCn1c(O)c(N=NC(=O)c2ccccc2NS(=O)(=O)c2cccs2)c2ccccc21	5	-2	9	37*	7	23	27
O=C(COC(=O)/C=C/c1cccc(F)c1)NC(=O)NC1CCCC1	6	.	5	19	.	1	.
C#CCOCCOCCOCCNc1nc(N2CCOCC2)nc(N2CCN(C(=O)CCCCCCCCCCNC(=O)[C@H]([C@@H](C)CC)n3cc(CCCCN=C(N)N)nn3)CC2)n1	6	6	-9	1	3	7	.
COc1ccc(CNC(=O)CN(c2ccccc2)S(=O)(=O)N(C)C)cc1	2	-2	7	7	-9	-1	.
CC1(C)CC(=O)c2cc3c(nc2C1)CC(C)(C)CC3=O	1	-22	9	50*	-7	-2	34*
COCCn1c(=NC(=O)c2sc3ccccc3c2Cl)sc2cc(S(N)(=O)=O)ccc21	-19	-6	-3	-15	2	13	.
